Source: PubChem BioAssay (National Center for Advancing Translational Sciences (NCATS))
An excerpt weighted towards active compounds, which were near 2.4% of everything screened.
Pol iota inh – qHTS for Inhibitors of Polymerase Iota; Potency, µM (top dose mostly 115 µM), inactives show top-dose activity, negative = inhibition, actives largely listed as inhibitors; AID 588590, 2011; DNA polymerase iota (Homo sapiens), Q9UNA4; actives 1% (n = 390,000); Pol iota fluorescent replication assay, 10 min
Target sequence (Q9UNA4 whole entry, looked up): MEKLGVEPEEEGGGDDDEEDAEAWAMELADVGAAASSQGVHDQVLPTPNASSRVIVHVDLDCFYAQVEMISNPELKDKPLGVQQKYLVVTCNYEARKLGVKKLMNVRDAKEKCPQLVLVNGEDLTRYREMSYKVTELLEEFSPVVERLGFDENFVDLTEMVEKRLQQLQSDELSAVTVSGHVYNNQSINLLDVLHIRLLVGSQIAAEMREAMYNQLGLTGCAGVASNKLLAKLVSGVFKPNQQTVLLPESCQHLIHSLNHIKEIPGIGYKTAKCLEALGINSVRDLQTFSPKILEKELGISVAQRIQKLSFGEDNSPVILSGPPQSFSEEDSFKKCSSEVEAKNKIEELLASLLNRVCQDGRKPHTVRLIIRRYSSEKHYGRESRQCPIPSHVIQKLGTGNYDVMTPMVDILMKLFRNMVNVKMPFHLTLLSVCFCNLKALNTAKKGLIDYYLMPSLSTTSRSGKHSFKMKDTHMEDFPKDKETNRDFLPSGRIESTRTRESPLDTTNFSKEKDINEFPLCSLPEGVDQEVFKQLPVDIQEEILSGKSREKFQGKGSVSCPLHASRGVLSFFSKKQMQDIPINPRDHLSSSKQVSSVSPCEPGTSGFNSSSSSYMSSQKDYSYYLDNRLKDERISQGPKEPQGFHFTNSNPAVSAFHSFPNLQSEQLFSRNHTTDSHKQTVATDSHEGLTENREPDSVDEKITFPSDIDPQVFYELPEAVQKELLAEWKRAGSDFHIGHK
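Pol iota at 10 nM preincubated 15 min with compounds at room temperature; reaction started with fluorescent substrate, 50 nM final. Fluorescence read kinetically at 0 and 10 min; buffer-only wells as negative control.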
Pol kappa inh – qHTS for Inhibitors of Polymerase Kappa. DNA polymerase kappa (Homo sapiens), Q9UBT6. purified Pol kappa, fluorescent DNA synthesis assay, 10 min. Potency, µM (series often up to 107 µM), inactives show top-dose activity, negative = inhibition, usual class: inhibitors. actives 0.53% (n = 400,000). AID 588579, 2011; also: % is scaled to controls: 0 for no effect and ±100 for the full control effect
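10 nM Pol kappa was preincubated with compounds for 15 min at room temperature. Reaction started with 50 nM (final) substrate. Fluorescence read kinetically at 0 and 10 min.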
POLH inh – qHTS for Inhibitors of Polymerase Eta; AID 588591, 2011; recombinant Pol eta, fluorescent DNA replication assay; actives 1.2% (n = 390,000); Potency, µM (top dose mostly 114 µM), for inactives: top-dose activity change, negative = inhibition, hits mostly inhibitors; DNA polymerase eta (Homo sapiens), Q9Y253; also: % is scaled to controls: 0 for no effect and ±100 for the full control effect
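Pol eta (10 nM) was preincubated with compounds for 15 min at room temperature, after which fluorescent replication substrate (50 nM final) was added to start the reaction. Fluorescence was read kinetically at 0 and 10 min.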
WRN inhibitor – qHTS for Inhibitors of WRN Helicase. Bifunctional 3'-5' exonuclease/ATP-dependent helicase WRN (Homo sapiens), Q14191. WRN helicase unwinding, fluorescent forked duplex, kinetic. Potency, µM (top dose mostly 114 µM), for the others: at the highest dose activity change, negative = inhibition, most hits filed as inhibitors. actives 0.46% (n = 360,000); also: % is scaled to controls: 0 for no effect and ±100 for the full control effect; nearly all actives have a fitted effect of over 55% in size
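Fluorescence dequenching readout, ex 525 nm/em 598 nm, kinetic mode: forked duplex DNA (100 nM final) with adjacent fluorophore and quencher unwound by WRN (20 nM final) with 2 mM ATP. Compound preincubation 15 min, room temperature.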
FEN1 inh – qHTS Assay for the Inhibitors of Human Flap endonuclease 1 (FEN1) | AID 588795, 2011 | actives 0.35% (n = 390,000) | Potency, µM (top dose mostly 114 µM), for inactives: top-dose activity change, negative = inhibition, actives largely listed as inhibitors | Recombinant FEN1 flap cleavage, fluorescence, 15 min; also: % is scaled to controls: 0 for no effect and ±100 for the full control effect; nearly all actives have a fitted effect of over 65% in size
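FEN1 at 10 nM preincubated with compounds 15 min at room temperature, then flap DNA substrate added at 50 nM final. Signal read at 0 and 15 min; concentration-response fitted with four-parameter Hill equation.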
Pol beta inh – qHTS Assay for Inhibitors of DNA Polymerase Beta | Potency, µM (highest dose often 114 µM), without a hit: at the highest dose activity change, negative = inhibition, actives largely listed as inhibitors | actives 1.3% (n = 340,000) | AID 485314, 2010 | Pol beta primer extension/strand displacement, fluorescence kinetic | P06746; also: % is scaled to controls: 0 for no effect and ±100 for the full control effect
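Pol beta (10 nM) and compounds were preincubated 15 min at room temperature, then 50 nM substrate (final) started primer extension/strand displacement. Reads were taken at 0 and 10 min; concentration-response data were fitted to a four-parameter Hill equation.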
* hit, by the source's call; u = inconclusive; x = no result shown; [ ] = remark or other dose. Calls follow the shape of the dose curve; as a rule, active = well fitted curve in the direction sought with a large enough effect; inconclusive = small, poorly fitted or top-dose-only effect, or another doubt; inactive = no such curve, though single readings can be large; an effect the other way counts as inactive or inconclusive. Potency is read from the fitted curve at half-maximal effect.

SMILES	Pol iota inh	Pol kappa inh	POLH inh	WRN inhibitor	FEN1 inh	Pol beta inh
O=C1c2ccccc2C(=O)N1c1ccccc1	24%	5%	-11%	-5%	1%	x
CCCCc1ccc(-c2ccc(C)cc2O)nc1	22%	-13%	-6%	-5%	-12%	28µM*
Cc1ccc(S(=O)(=O)Nc2ccc(O)c3ccccc23)c(C)c1	u	-16%	-6%	50µM*	u	-19%
C(=C\c1c[nH]c2ccccc12)/c1ccc2ccccc2n1	10%	-16%	x	x	-24%	x
COc1ccc2ccccc2c1C(=O)/C=C\c1ccoc1	u	-15%	u	-21%	-12%	45µM*
O=C1OC(c2ccco2)=N/C1=C\c1ccc(-c2cccc(C(F)(F)F)c2)o1	2%	-29%	79µM*	u	13%	-1%
O=C(O)c1ccc(N/N=C/c2cc3c(cc2[N+](=O)[O-])OCO3)cc1	-5%	-14%	u	-12%[57.1 µM]	u	-13%
CN(CC(=O)Nc1ccc(F)cc1)C(=O)CCc1nc2sc3c(c2c(=O)[nH]1)CCCC3	35µM*	-36%	16µM*	-4%[11.6 µM]	-15%	x
Cc1ccc(CN2CCCn3nc(C(=O)NCc4ccc(N(C)C)cc4)cc3C2=O)cc1	-10%	3%[60.1 µM]	-13%	x	9%	-18%
N=C1C(c2nc3ccccc3[nH]2)=C(O)CN1c1ccc(CC(=O)O)cc1	u	-12%	79µM*	-23%	-13%	-17%
CC[C@H](C)[C@H](NC(=O)[C@H](CCCNC(=N)N)NC(=O)[C@@H](NC(=O)[C@H](CCCNC(=N)N)NC(=O)[C@H](CCCCN)NC(=O)[C@H](CCCNC(=N)N)NC(=O)[C@@H](NC(=O)[C@H](CC(N)=O)NC(=O)[C@@H](N)CS)[C@@H](C)O)[C@@H](C)CC)C(=O)N[C@@H](CCC(N)=O)C(=O)N[C@@H](CCCNC(=N)N)C(=O)NCC(=O)N1CCC[C@H]1C(=O)NCC(=O)N[C@@H](CCCNC(=N)N)C(=O)N[C@@H](C)C(=O)N[C@@H](Cc1ccccc1)C(=O)N[C@H](C(=O)N[C@H](C(=O)N[C@H](C(=O)NCC(=O)N[C@@H](CCCCN)C(=O)O)[C@@H](C)CC)[C@@H](C)O)C(C)C	x	-11%[12 µM]	x	x	x	x
Cc1c(N)c(C(C)(C)C)cc(C(C)(C)C)c1[N+](=O)[O-]	-25%	-15%	u	-5%	-5%	0%
Cc1cc2[nH]c(=O)c(=O)[nH]c2cc1S(=O)(=O)N1CCN(c2cccc(C(F)(F)F)c2)CC1	u	-24%	3%	-10%	19%	u
CCc1ccc(C(=O)Cn2ncc(Cl)c(Cl)c2=O)cc1	u	-17%	u	-10%[11.6 µM]	-3%	50µM*
COc1ccccc1NC(=O)Cn1cc(S(=O)(=O)Cc2ccccc2)c2ccccc21	-15%	-23%	79µM*	x	9%	u
COc1cc(-c2nc3ccccn3c2/N=C/c2cc(OC)c(O)cc2Cl)ccc1O	u	u	u	-21%	u	25µM*
CC(C)C(=O)Nc1ccc(/C=C2\C=Cc3ccccc32)cc1	23%	-11%	x	x	-7%	x
CCC(=O)n1nc(-c2ccco2)nc1SCc1ccccc1	14%	-4%	-8%	-2%	-14%	22µM*
O=C(Nc1ccc(Cl)c(Cl)c1)N1CCCCCC1	u	89µM*	-13%	-2%[11.6 µM]	u	47%
O=C(/C=C/c1ccccc1)Nc1cc(NC(=O)/C=C/c2ccccc2)cc(C(=O)O)c1	12%	-3%	50µM*	-7%[11.6 µM]	u	-22%
CCNc1nc(NCC)nc(-n2cc(C(=O)c3cc(Cl)ccc3O)cn2)n1	31%	-6%	x	x	-9%	x
COCCOC(=O)c1c(C)oc2ccc(NS(=O)(=O)c3ccc(C(=O)O)cc3)cc12	-17%	-22%	11µM*	-28%[57.1 µM]	-5%	35µM*
O=C(/C=C/c1ccc(N2CCC(c3ccccc3)=N2)cc1)c1ccccc1	u	-15%	-15%	50µM*	-9%	0%
O=C(N/N=C/c1c[nH]c2ccccc12)c1ccc(O)c(O)c1	u	u	u	u	8%	45µM*
COc1ccccc1N1CCN(c2ncc3c(n2)CCN(Cc2ccccc2C)C3)CC1	16%	-12%[60.1 µM]	-21%	x	1%	-1%
SMILES	Pol iota inh	Pol kappa inh	POLH inh	WRN inhibitor	FEN1 inh	Pol beta inh
O=c1cc(-c2ccc(O)cc2)oc2cc(OC3OC(CO)C(O)C(O)C3O)c(C3OC(CO)C(O)C(O)C3O)c(O)c12 (configuration not stated)	x	10%[60.1 µM]	x	x	x	x
CCc1ccc(NS(=O)(=O)c2ccc3[nH]cc(C(=O)NCc4ccc(C)cc4)c(=O)c3c2)cc1	-29%	-20%	u	x	-19%	u
N#C/C(=C\c1ccc[nH]1)C(=O)Nc1ccccc1[N+](=O)[O-]	71µM*	u	u	-15%	-15%	-5%
COc1ccc(NC(=O)CN(c2ccc([N+](=O)[O-])cc2)S(=O)(=O)c2ccccc2)cc1	5%	-5%	-17%	0%	10%	0.11µM*
COc1ccc(C(=O)Nc2cccnc2Cl)cc1OC	6%	-10%	-12%	-4%	-5%	u
CCCCC(=O)O[C@]1(C(=O)CO)CCC2C3CCC4=CC(=O)CCC4(C)C3C(O)CC21C (some centres not stated)	x	0%[19.4 µM]	x	x	x	x
C(=C\n1nnc2ccccc21)/c1ccc[nH]1	u	25µM*	50µM*	u	u	x
COc1ccc2nc(C)cc(Nc3ccc(C(=O)O)cc3)c2c1	-5%	-3%	-5%	1%	11%	-3%
O=C1OC2(CCCCC2)CC2=C1C1O[C@](c3ccsc3)(Cc3c1ccc1ccccc31)O2	x	x	x	x	x	10µM*
CCOC(=O)c1ccccc1NC(=O)CCc1c(C)nc2ncnn2c1C	46%	-3%	-7%	x	-3%	44%
C#CCOCCOCCOCCNc1nc(N2CCN(C(=O)[C@H](CCCCN)n3cc(CN)nn3)CC2)nc(N2CCN(C(=O)[C@H](CCCCN)n3cc([C@@H](N)CC(N)=O)nn3)CC2)n1	8.9µM*	9%	-8%	-14%	-16%	x
CC(C)N1CCc2c(sc(NC(=O)c3nc4ccccc4s3)c2C(N)=O)C1	251%	-8%	-7%	10%	-12%	1%
Cc1cc(C(=O)OCC(=O)NC(=O)C2CCCCC2)ccc1[N+](=O)[O-]	34%	-18%	x	x	3%	x
O=C(COc1ncnc2sccc12)N1CCN(C(=O)c2ccco2)CC1	20µM*	u	u	u	1%	40µM*
CC(OC(=O)c1ccccc1OCCOc1ccccc1)C(=O)Nc1ccc(Br)cc1 (configuration not stated)	7%	-8%	x	x	-22%	x
CC(NC(=O)COC(=O)c1cc([N+](=O)[O-])ccc1N1CCOCC1)c1ccc(F)cc1 (configuration not stated)	u	u	56µM*	-8%[11.6 µM]	10%	x
CCOc1ccc(NC(=O)CSc2nc(-c3ccc(OC)cc3)nc3c2Cc2c(CO)cnc(C)c2O3)cc1	u	-3%	-2%	x	15%	40µM*
